According to PubChem BioAssay AID2810 (NMMLSC, 2010):
Among all 1,200 compounds or so, about 65 (5%) were called active. This is one part of a sample in which actives are shown more often than they occur.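 How the source made its calls: active means at either tested dose, response and 90th-percentile vesicle-stain brightness of CD8 cells under set limits and under 9% cells vesicle-bound; inactive means the rest.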

Assay: modulators of CD8 T cell-vesicle binding, confirmation, cherry-picked primary hits, two concentrations (AID 2810);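 on percent response (vesicle binding): ratio of mean FL2 vesicle stain of CD8+ cells to that row's control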
Conditions: 2C CD8+ T cell-vesicle binding, flow cytometry; for double positive events: CD8+/vesicle+ events
[1] = at 15.4 µM, stronger effect = lower value

Row | Compound | double positive events (at 7.7 µM) | double positive events [1] | percent response (vesicle binding) [1] | percent response (vesicle binding) (response, at 7.7 µM)
1 | COc1ccc(Cl)cc1NS(=O)(=O)c1cccc(C(=O)NCC(C)(C)N2CCOCC2)c1 | 20.7% | 18.3% | 317% (inactive) | 710%
2 | CC(=O)Nc1ccc(S(=O)(=O)NC2CCSc3ccccc32)cc1 (centres undefined) | 13.6% | 10.4% | 146% (inactive) | 238%
3 | COc1ccc([N+](=O)[O-])cc1N(CC(=O)O)S(C)(=O)=O | 9.6% | 19.3% | 127% (inactive) | 281%
4 | COc1ccc(CCCC(=O)NC(C)c2ccccc2)cc1 (centres undefined) | 12.2% | 15.2% | 93.8% (inactive) | 104%
5 | Cc1ccc(C)c(OC(=O)c2cncc(Br)c2)c1 | 18.1% | 15.8% | 147% (inactive) | 268%
6 | Cc1cccc(C(=O)OCC(=O)NN2C(=O)NC3(CCC(C)CC3)C2=O)c1O (centres undefined) | 19.9% | 5.2% | 35.3% (active) | 181%
7 | COc1ccc(S(=O)(=O)N(C)c2ccc(C(=O)NCC3CCCO3)cc2)cc1OC (centres undefined) | 21.6% | 13.3% | 226% (inactive) | 413%
8 | COc1ccc(C(=O)NNC(=O)CSc2nnnn2C)cc1 | 13.8% | 1.8% | 19.1% (active) | 160%
9 | COc1ccc(N(CC(=O)O)S(C)(=O)=O)cc1OC | 24.1% | 30.5% | 229% (inactive) | 691%
10 | c1csc(-c2nc3ccccc3[nH]2)c1 | 38.6% | 18.6% | 255% (inactive) | 233%
11 | COc1ccc(OC)c(C(c2nnnn2CCC(C)C)N2CCN(C(=O)c3ccco3)CC2)c1 (centres undefined) | 33.6% | 30.5% | 242% (inactive) | 208%
12 | Cc1cc(C(=O)COC(=O)Cc2ccc(Cl)cc2)c(C)n1C | 13.6% | 22.5% | 160% (inactive) | 226%
13 | O=c1[nH]c(CN(CCc2ccccc2)S(=O)(=O)c2ccc(Cl)cc2)nc2ccccc12 | 9.5% | 16.7% | 208% (inactive) | 239%
14 | C/C(=N\Nc1nc2ccccc2[nH]1)c1cc2ccccc2o1 | 14.4% | 31.4% | 271% (inactive) | 266%
15 | Cc1sc(NC(=O)CN2CCOCC2)c(C#N)c1C | 10.4% | 29% | 344% (inactive) | 364%
16 | CC1CC(C)(C)NC(=S)N1CC(=O)NCc1ccccc1Cl (centres undefined) | 8.8% | 18.9% | 506% (inactive) | 79.3%
17 | CCn1nc(C(=O)NCCc2ccc3c(c2)OCCO3)c2ccccc2c1=O | 9.8% | 15.2% | 173% (inactive) | 148%
18 | COc1ccc(/C(O)=C2/C(=O)C(=O)N(Cc3cccnc3)C2c2ccco2)cc1OC (centres undefined) | 23.3% | 0.8% | 27% (active) | 360%
19 | O=C(CSCCO)N1CCc2ccccc21 | 9.8% | 26% | 310% (inactive) | 415%
20 | COCCCN1CCc2[nH]c(=S)[nH]c(=O)c2C1 | 27.3% | 2% | 16.7% (active) | 272%
21 | CC(C)(C)NC(=O)COc1ccc(CNCc2cccnc2)cc1 | 31% | 21.6% | 446% (inactive) | 334%
